Laboratory results reported in PubChem BioAssay (Tox21).
“And” between values parts separate entries of the source, which are not always exact repeats. Equal values may be shown once. Results filed as inconclusive are left out. The source made the active and inactive calls. Unless noted, calls follow the shape of the dose curve; as a rule, active = well fitted curve in the direction sought with a large enough effect in the repeat runs; inconclusive = weak or mixed curves; inactive = no such curve, though single readings can be large; an effect the other way counts as inactive or inconclusive.

Key:
[1] = A CellTox Green Cytotoxicity Assay to monitor cytotoxicity in HepG2 cells - 8 hour (AID 1224890); also: nearly all actives have a fitted effect of over 45% in size
How it was run: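 Real-time, homogeneous cytotoxicity readout: dead-cell DNA staining by CellTox Green in HepG2 monolayers, fluorescence measured at timed intervals up to 40 h of continuous compound exposure.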

[2] = qHTS assay to identify small molecule antagonists of the estrogen receptor alpha (ER-alpha) signaling pathway using the BG1 cell line in the presence of 0.1 nM 17-beta-estradiol - cell viability counter screen (AID 1259241); also: nearly all actives have a fitted effect of over 40% in size
How it was run: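 VM7Luc4E2 cells (endogenous ER-alpha, 4×ERE-luciferase), hormone-starved 5 days in charcoal-stripped FBS, were treated with compounds plus 0.1 nM 17beta-estradiol for 22 hr at 37C; viability read in same wells as CellTiter-Fluor live-cell protease fluorescence.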

[3] = qHTS assay to identify small molecule antagonists of the androgen receptor (AR) signaling pathway using the MDA cell line in the presence of 0.5 nM R1881 - cell viability counter screen (AID 1259242); also: nearly all actives have a fitted effect of over 45% in size
How it was run: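 Cytotoxicity toward MDA-kb2 cells is measured by CellTiter-Fluor live-cell protease fluorescence after 16 hr compound exposure at 37C in the presence of 0.5 nM R1881 stimulator.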

[4] = molecular target: Estrogen receptor (Homo sapiens) (UniProt P03372); test: qHTS assay to identify small molecule antagonists of the estrogen receptor alpha (ER-alpha) signaling pathway using the BG1 cell line in the presence of 0.1 nM 17-beta-estradiol (AID 1259244); also: nearly all actives have a fitted effect of over 50% in size
How it was run: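 After 5 days in hormone-depleted medium (charcoal-stripped serum, no phenol red), VM7Luc4E2 cells were seeded, incubated 24 h, then co-treated with compound and 0.1 nM (final) estradiol for 22 h before luminescence detection.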

[5] = qHTS assay to identify small molecule phospholipidosis (PLD) inducers (AID 1259344; active = well fitted curve in the direction sought with a large enough effect; an effect the other way counts as inactive or inconclusive)
How it was run: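 Phospholipidosis is scored by imaging LipidTOX-stained pits in HepG2 cells exposed to compound for 24 h at 37 C; pit counts and integrated intensities per well and per cell serve as outputs.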

[6] = qHTS assay to identify small molecule HDAC inhibitors (AID 1259364); also: nearly all actives have a fitted effect of over 45% in size; also: potency is read from the fitted curve at half-maximal effect; as to activity change, negative = inhibition: top concentration of the series differs between compounds
How it was run: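 Homogeneous cell-based luminescent assay of endogenous class I/II HDAC activity; HCT-116 cells, 2 h compound exposure, 30 min HDAC-Glo development at RT.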

[7] = qHTS assay to identify small molecule agonists of the sonic hedgehog signaling (Shh) pathway - cell viability counter screen (AID 1259366); also: nearly all actives have a fitted effect of over 50% in size; also: potency is read from the fitted curve at half-maximal effect
How it was run: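 NIH/3T3-derived 3T3 Gli1-Luc cells (stable Gli1-responsive firefly luciferase reporter) were seeded, rested 4 hr at 37 C/5% CO2, then exposed to compounds in DMSO for 24 hr; viability was read by CellTiter-Fluor fluorescence in the same wells.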

[8] = qHTS assay to identify small molecule HDAC inhibitors - cell viability counter screen (AID 1259365); also: series mostly up to about 92 µM; nearly all actives have a fitted effect of over 50% in size
How it was run: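 Wild-type HCT-116 cells were seeded at 1,500 per well, incubated overnight at 37 C, then exposed to compounds in DMSO for 2hr. Viability was read by CellTiter-Glo luminescence after 30min at room temperature.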

[9] = qHTS assay to identify small molecule antagonists of the sonic hedgehog signaling (Shh) pathway - cell viability counter screen (AID 1259367); also: nearly all actives have a fitted effect of over 55% in size
How it was run: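 Cells: 3T3 Gli1-Luc, 2,000/well, 4 hr pre-incubation. Compounds in DMSO, then conditioned medium. Incubation 24 hr, 37C, 5% CO2. CellTiter-Fluor at 23 hr, 1 hr, fluorescence.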
% is scaled to controls: 0 for no effect and ±100 for the full control effect.

Chain of Estrogen receptor (Homo sapiens) (P03372 whole entry, looked up): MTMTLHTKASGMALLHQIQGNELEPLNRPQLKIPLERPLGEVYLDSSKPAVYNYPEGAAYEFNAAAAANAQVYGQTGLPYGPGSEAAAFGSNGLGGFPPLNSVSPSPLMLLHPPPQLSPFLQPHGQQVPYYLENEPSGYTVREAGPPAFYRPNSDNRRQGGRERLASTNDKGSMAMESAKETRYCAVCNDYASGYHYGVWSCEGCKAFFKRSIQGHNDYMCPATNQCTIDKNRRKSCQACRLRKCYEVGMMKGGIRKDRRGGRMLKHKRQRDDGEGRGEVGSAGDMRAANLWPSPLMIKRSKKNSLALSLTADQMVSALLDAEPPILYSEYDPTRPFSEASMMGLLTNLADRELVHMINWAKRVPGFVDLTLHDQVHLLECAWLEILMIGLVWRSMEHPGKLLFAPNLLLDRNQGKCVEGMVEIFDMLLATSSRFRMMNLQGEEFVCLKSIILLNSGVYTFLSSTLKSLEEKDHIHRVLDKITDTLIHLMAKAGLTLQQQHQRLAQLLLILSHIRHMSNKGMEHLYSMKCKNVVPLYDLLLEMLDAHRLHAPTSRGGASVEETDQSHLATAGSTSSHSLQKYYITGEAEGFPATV

COC(=O)C1=C(C)NC(C)=C(C(=O)OCC(C)=O)C1c1ccccc1[N+](=O)[O-] (configuration not stated)
inactive: Potency [1] | outcome [2] | outcome [3] | outcome [4] | Potency [5] | Potency [6]
active: Potency [7] 26.6 µM

C[C@H](O)C(=O)Nc1c(I)c(C(=O)NC(CO)CO)c(I)c(C(=O)NC(CO)CO)c1I
inactive: Potency [1] | outcome [2] | outcome [3] | outcome [4] | Potency [5] | Potency [6] | Potency [7]

CCN(CC)C(=O)c1ccc(O)c(OC)c1
inactive: Potency [1] | outcome [2] | outcome [3] | outcome [4] | Potency [5] | outcome [8] | Potency [7] | outcome [9]

Oc1cc(O)c2c(c1)O[C@H](c1ccc(O)c(O)c1)[C@H](O)C2
inactive: Potency [1] | outcome [2] | outcome [3] | outcome [4] | Potency [5] | Potency [6] | outcome [8] | Potency [7] | outcome [9]

CCCC(=O)O[C@]1(C(=O)CCl)[C@@H](C)C[C@H]2[C@@H]3CCC4=CC(=O)C=C[C@]4(C)[C@@]3(F)C(=O)C[C@@]21C
inactive: Potency [1] | outcome [2] | outcome [3] | outcome [4] | Potency [5]

CC(C)c1ccc2oc3nc(N)c(C(=O)O)cc3c(=O)c2c1
active: Potency [6] 0.266 µM
inactive: Potency [1] | outcome [2] | outcome [3] | outcome [4] | Potency [5] | outcome [8] | Potency [7] | outcome [9]

Cc1cc(C)cc(OCC2CNC(=O)O2)c1 (configuration not stated)
inactive: Potency [1] | outcome [2] | outcome [3] | outcome [4] | Potency [5] | Potency [6] | outcome [8] | Potency [7] | outcome [9]

NC(N)=NS(=O)(=O)c1ccc(N)cc1
inactive: Potency [1] | outcome [2] | outcome [3] | outcome [4] | Potency [5] | Potency [6] | outcome [8]

C=C(C)[C@H]1CC=C(C)CC1
inactive: Potency [1] | outcome [2] | outcome [3] | outcome [4] | Potency [6]

CCn1cc(C(=O)O)c(=O)c2cc(F)c(N3CCN(C)CC3)cc21
inactive: cytotoxicity increase [1] -10.7% [at 15.8 µM] | activity change, negative = cytotoxicity [2] 1.73% [at 19 µM] | viability change, negative = cytotoxic [3] 1.22% [at 19 µM] | activity change, negative = inhibition [4] 6.79% [at 19 µM] | Potency [5] | activity change, negative = inhibition [6] -0.624% [at 19 µM] | activity change, negative = cytotoxicity [8] 2.46% [at 19 µM] | viability change, negative = cytotoxic [9] 3.37% [at 19 µM]

CC12CCC(CC1=O)C2(C)C (configuration not stated)
inactive: Potency [1] | outcome [2] | outcome [3] | outcome [4] | Potency [6] | outcome [8]

CCCOc1ccccc1-c1nc2n[nH]nc2c(=O)[nH]1
inactive: Potency [1] | outcome [2] | outcome [3] | outcome [4] | Potency [5] | Potency [6] | Potency [7] | outcome [9]

OCC(O)[C@@H](O)[C@H](O)[C@H](O)CO[C@H]1O[C@H](CO)[C@@H](O)[C@H](O)[C@H]1O (some centres not stated)
inactive: Potency [1] | outcome [2]

CCN(CC)S(=O)(=O)c1ccc(C(=O)O)cc1
inactive: Potency [1] | outcome [2] | outcome [3] | outcome [4] | Potency [5] | Potency [6] | outcome [8] | Potency [7] | outcome [9]

COc1ccc2cc(C=O)ccc2c1
inactive: Potency [1] | outcome [2] | outcome [3] | outcome [4] | Potency [6] | outcome [8] | Potency [7]

Cc1nccn1CC1CCc2c(c3ccccc3n2C)C1=O (configuration not stated)
inactive: Potency [1] | outcome [2] | outcome [3] | outcome [4] | PLD induction [5] -0.746% [at 7.66 µM] and -2.67% [at 3.15 µM] | outcome [8] | Potency [7] | outcome [9]

CCCCc1ccc(N)cc1
inactive: Potency [1] | outcome [2] | outcome [3] | outcome [4] | Potency [6] | outcome [8] | Potency [7] | outcome [9]

CCCCCCOC(=O)CC(CC(=O)OCCCCCC)(OC(=O)CCC)C(=O)OCCCCCC
inactive: Potency [1] | outcome [2] | outcome [3] | outcome [4] | Potency [6] | outcome [8] | Potency [7] | outcome [9]

C/C=C1\C(=O)C[C@H]2[C@@H]3CCC4=CC(=O)CC[C@]4(C)[C@H]3CC[C@]12C
inactive: Potency [1] | outcome [2] | outcome [3] | outcome [4] | Potency [6] | outcome [8] | outcome [9]

O=C(O)Cc1cc(I)c(Oc2cc(I)c(O)c(I)c2)c(I)c1
inactive: Potency [1] | outcome [2] | outcome [3] | outcome [4] | Potency [6] | outcome [8] | Potency [7] | outcome [9]

O=C1CC2(CCCC2)CC(=O)N1
inactive: Potency [1] | outcome [2] | outcome [3] | outcome [4] | Potency [6] | outcome [8] | outcome [9]

CCCCCCCCCCCCCCCCCC(=O)OCCCCCCCCCCCCCC(C)C
inactive: Potency [1] | outcome [2] | outcome [3] | outcome [4] | Potency [6] | Potency [7]

COc1ccc(N=[N+]([O-])c2ccc(OC)cc2)cc1
inactive: Potency [1] | outcome [2] | outcome [3] | outcome [4] | outcome [8] | Potency [7] | outcome [9]
active: Potency [6] 1.08 µM

C1COCCO1
inactive: Potency [1] | outcome [2] | outcome [3] | outcome [4] | Potency [6] | outcome [8] | Potency [7] | outcome [9]

CCC(=O)/C=C/c1ccc(OC)cc1
active: Potency [6] 24.3 µM
inactive: Potency [1] | outcome [2] | outcome [3] | outcome [4] | outcome [8] | Potency [7] | outcome [9]
